Screening results as filed in PubChem BioAssay.
Gal4-VP16 FLuc: inhibits Gal4-VP16 luciferase reporter, ROR gamma counter-screen; 310,000 compounds, 3.5% hits; Potency, µM (doses to about 53.6 µM), for the others: at the top dose activity, negative = inhibition, usual class: inhibitors; AID 2546; Drosophila S2 Gal4-VP16 UAS-luciferase, luminescence, 20 h;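 note: Gal4-VP16 expression switched on by copper sulfate through the metallothionein promoter; % is set by controls: 0 for no effect and ±100 for the full control effect; nearly all actives have a fitted effect of over 50% in size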
PINK1 expr mod: PINK1 expression modulation | PINK1 immunofluorescence, high-content cytometry, 24 h | Potency, µM (series often up to 76.6 µM), without a hit: top-dose activation (PINK1 increase), usual class: activators | 410,000 compounds, 0.2% hits; active = well fitted activation curve with a large enough effect; inconclusive = small, poorly fitted or top-dose-only effect; cell line not stated here; note: % of control where 0% means no effect; nearly all actives have a fitted effect of over 65% in size
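Cells are seeded, rested 12 hours, then given compound at five concentrations or DMSO for 24 hours. After fixation, blocking and antibody staining, PINK1 amount and mitochondrial localization are scored; CCCP serves as control.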
Sfp PPTase inh: blocks B. subtilis Sfp PPTase activity; Q9F4F7; Biochemical Sfp PPTase activity, qHTS; Potency, µM, without a hit: largest response in the series, negative = inhibition, most hits filed as inhibitors; 310,000 compounds, 3.5% hits;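 note: the enzyme is Sfp with the accession as filed and its product quenches rhodamine fluorescence; 0% = enzyme reaction without inhibitor and -100% = no enzyme wells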
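Fluorescence-quenching assay: 15 nM Sfp-PPTase preincubated 15 min at room temperature with compound, then 5 uM rhodamine-CoA and 12.5 uM BHQ-2-labelled YbbR peptide added. Fluorescence (ex 525/em 598 nm) read at start and after 30 min; difference gives rate.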
ClpP mod: qHTS Assay for Activators of ClpP | Potency, µM (top dose mostly 57.5 µM), for the others: at the top dose activity change, negative = active | purified B. subtilis ClpP, FRET peptide cleavage, 20 min | 340,000 compounds, 1.9% hits | AID 651965, 2013; active = well fitted falling curve with a large enough effect; inconclusive = small, poorly fitted or top-dose-only effect; inactive = no such curve, though single readings can be large or run the other way; note: the source files actives as falling curves though it sought activators and does not explain the sign; nearly all actives have a fitted effect of over 65% in size
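FRET quenching reversal measured ClpP activation: 10 microg/mL B. subtilis ClpP at pH 8 with the FRET-FV decapeptide, read at 430 nm after 320 nm excitation. The 20-min minus 0-min signal was scaled between DMSO/no-enzyme wells and ADEP (5.8 microM final).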
RORgamma inh: ROR gamma (mouse) transcription inhibition; Potency, µM (doses to about 53.6 µM), for inactives: top-dose activity change, negative = inhibition, hits mostly inhibitors; P51450; Drosophila S2 Gal4-RORgamma UAS-luciferase reporter, 20 h; 310,000 compounds, 5.4% hits; note: % is set by controls: 0 for no effect and ±100 for the full control effect; nearly all actives have a fitted effect of over 60% in size
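Luminescence from a UAS-regulated Photinus luciferase reporter in stably transfected Drosophila Schneider cells is measured; decreased signal marks ROR gamma inhibition. Fusion expression is induced by 700 uM copper sulfate for 20 hr.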
Epigenetic reg: regulators of epigenetic silencing causing reporter derepression in mouse cells | murine LDR cells, GFP reporter derepression, 30 h | Potency, µM (highest dose often 53.9 µM), for inactives: at the top dose GFP activation, hits mostly activators | 280,000 compounds, 0.2% hits | AID 1865; note: % of control where 0% means no effect; nearly all actives have a fitted effect of over 60% in size
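Murine LDR cells carrying a silenced, genomically integrated CMV-driven GFP reporter were exposed to compound for 30 hours at 37 C. After PBS washes, GFP-positive cells (20–120 um objects) were counted by laser-scanning microplate cytometry.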
The depositor's hits bear a star; [ ] = remark or other dose. Sampled rows, rich in hits. Any-hit rate of the full collection: about 8.1%. Unless noted, calls come from the whole dose curve; as a rule, active = well fitted curve in the direction sought with a large enough effect; inconclusive = small, poorly fitted or top-dose-only effect, or another doubt; inactive = no such curve, though single readings can be large; an effect the other way counts as inactive or inconclusive. Potency is the fitted concentration of half-maximal effect.

`Cc1ccc2c(=O)cc(C(=O)Nc3c(C(=O)c4ccc(F)cc4)oc4ccccc34)oc2c1C` gave PINK1 expr mod 6.1%, ClpP mod -2.9% and Epigenetic reg 3.7%.
`Cc1c(C(=O)NCC2(N3CCCCC3)CCCC2)cnn1-c1nccc(-c2ccccc2F)n1` gave PINK1 expr mod 0.5%.
`COCCCNC(=O)CN1C(=O)c2c(c3ccccc3n2C)C1c1ccc(OC)cc1` (stereo not drawn) gave PINK1 expr mod 0.3%, ClpP mod 31.6µM* and Epigenetic reg -0.4%.
Screening COc1cc([N+](=O)[O-])cc(/C=N/NC(=O)Cn2nccc2C)c1O returned Gal4-VP16 FLuc inconclusive, PINK1 expr mod -1.0%, Sfp PPTase inh 15.5%, ClpP mod 0.4%, RORgamma inh 3.55µM* and Epigenetic reg 0.5%.
`Nc1nnc(-c2ccc(F)cc2)s1` gave Gal4-VP16 FLuc -15.9%, PINK1 expr mod -2.1%[38.3 µM], Sfp PPTase inh -1.3%, ClpP mod -24.4%, RORgamma inh -21.5% and Epigenetic reg 0.0%.
`CCOc1ccc(CC(=O)N/N=C/c2cccnc2)cc1` gave Gal4-VP16 FLuc -9.0%, PINK1 expr mod -0.5%, Sfp PPTase inh 14.3%, ClpP mod 15.8µM*, RORgamma inh 16.2% and Epigenetic reg -1.3%.
Screening Cn1c(=O)[nH]c(=O)c2c1nc(N1CCOCC1)n2Cc1ccccc1 returned PINK1 expr mod 0.9%, ClpP mod 0.1% and Epigenetic reg -1.6%.
COc1ccc(-c2nc(SCC(=O)Nc3ccc4c(c3)OCO4)c(-c3ccccc3)[nH]2)cc1 was read as PINK1 expr mod 3.7%, ClpP mod inconclusive and Epigenetic reg 1.8%.
For COCCn1c(-c2ccccc2)nc2ccccc21 the results were Gal4-VP16 FLuc -5.8%, PINK1 expr mod -0.9%, Sfp PPTase inh 0.1%, ClpP mod 0.5%, RORgamma inh inconclusive and Epigenetic reg 0.9%.
NC(=S)NNC(=O)c1ccccc1Cl was read as Gal4-VP16 FLuc -10.0%, PINK1 expr mod 0.9%, Sfp PPTase inh 8.1%, ClpP mod -2.8%, RORgamma inh inconclusive and Epigenetic reg -0.3%.
Cc1ccc(C)c(NC(=O)C2CCN(c3nn4c(=O)cc(C)nc4s3)CC2)c1 was read as PINK1 expr mod 1.3%, ClpP mod 0.1% and Epigenetic reg -1.0%.
For Cn1cnc([N+](=O)[O-])c1SCC(=O)NN the results were Gal4-VP16 FLuc 13.2%, PINK1 expr mod 1.1%, Sfp PPTase inh 56.2µM*, ClpP mod 2.1%, RORgamma inh 2.1% and Epigenetic reg 0.0%.
COc1ccccc1CNC(=S)NCc1ccc(F)cc1 was read as Gal4-VP16 FLuc 7.94µM*, PINK1 expr mod 0.1%, Sfp PPTase inh 12.7%, ClpP mod -1.2% and RORgamma inh 7.08µM*.
For COc1c(Cl)cc(Cl)cc1/C=C(\C#N)c1nc2ccccc2[nH]1 the results were PINK1 expr mod 5.7%, ClpP mod 20µM* and Epigenetic reg inconclusive.
Screening O=C(c1ccc(Cl)cc1)c1cnc(-c2ccccc2)s1 returned Gal4-VP16 FLuc -9.1%, PINK1 expr mod 1.1%, Sfp PPTase inh 0.5%, ClpP mod 20µM*, RORgamma inh 10.3% and Epigenetic reg 0.0%.
COc1ccc(-c2cc(C)no2)cc1S(=O)(=O)N1CC(C)Oc2ccccc21 (stereo not drawn) was read as PINK1 expr mod 1.0%, ClpP mod 0.0% and Epigenetic reg -0.3%.
Screening O=C(Nc1cccc(F)c1)C1CCN(S(=O)(=O)c2cccc3nsnc23)CC1 returned PINK1 expr mod 1.2%, ClpP mod -1.5% and Epigenetic reg -0.1%.
`COc1ccc(NC(=O)CSc2c(C)nn(-c3nnc(C)c(=O)[nH]3)c2C)cc1` gave Gal4-VP16 FLuc 2.9%, PINK1 expr mod -1.2%, Sfp PPTase inh 50.1µM*, ClpP mod 0.2%, RORgamma inh -24.1% and Epigenetic reg 0.9%.
Screening COc1ccc(-c2ncccc2OC(=O)C23CC4CC(CC(C4)C2)C3)cc1 returned Gal4-VP16 FLuc -3.1%, PINK1 expr mod inconclusive, Sfp PPTase inh -6.9%, ClpP mod 25.1µM*, RORgamma inh 34.4% and Epigenetic reg 1.0%.
For COc1ccc(NC(=O)Nc2nnc(N(CC(C)C)CC(C)C)s2)c(OC)c1 the results were PINK1 expr mod 8.2%, ClpP mod 1.5% and Epigenetic reg -6.0%.
`CC(=O)N(C)C1=C(N2CCOCC2)C(=O)c2ccccc2C1=O` gave Gal4-VP16 FLuc inconclusive, PINK1 expr mod -6.9%[38.3 µM], Sfp PPTase inh 5.1%, ClpP mod 5.7%, RORgamma inh 8.91µM* and Epigenetic reg -1.0%.
CC1CSc2ccccc2NC1=S (stereo not drawn) was read as Gal4-VP16 FLuc 7.94µM*, PINK1 expr mod -0.3%, Sfp PPTase inh -10.8%, ClpP mod 0.1%, RORgamma inh 7.08µM* and Epigenetic reg 2.6%.
COCCn1c(-c2ccc(-c3ccc([N+](=O)[O-])cc3Br)o2)nc2c1c(=O)[nH]c(=O)n2CC(C)C was read as Gal4-VP16 FLuc -3.0%, PINK1 expr mod 0.0%, Sfp PPTase inh 28.2µM*, ClpP mod -3.7%, RORgamma inh -0.3% and Epigenetic reg inconclusive.
Cc1ccccc1OC(=O)CSc1nnc(-c2ccc3c(c2)OCO3)o1 was read as PINK1 expr mod 0.3%, ClpP mod 137.4% and Epigenetic reg -4.0%.
`Cc1nc(C(=O)Nc2cc(Cl)ccc2Cl)nn1-c1cc(OC(C)C)c(Cl)cc1Cl` gave Gal4-VP16 FLuc 0.4%, PINK1 expr mod 0.7%, Sfp PPTase inh 16.0%, ClpP mod -5.5%, RORgamma inh -2.0% and Epigenetic reg 1.1%.
`c1ccc(Cc2c(-c3ccccc3)nc3c4ccccc4ccn23)cc1` gave PINK1 expr mod 0.7% and ClpP mod 31.6µM*.
Screening CC(C)(C)OC(=O)CNC(=O)c1[nH]cnc1C(=O)N[C@@H](Cc1ccccc1)C(=O)OC(C)(C)C returned Gal4-VP16 FLuc 12.6µM*, PINK1 expr mod 5.2%, Sfp PPTase inh 14.5%, ClpP mod 0.9%, RORgamma inh inconclusive and Epigenetic reg 0.5%.
